Results taken from PubChem BioAssay AID1117319 (Southern Research Institute, 2015).
Several values for one entry are separate records, joined by “and”; a condition that tells them apart may be missing. Equal entries are not always repeated. Among all 260,000 compounds or so, about 1,500 (0.58%) were called active. Not shown: some 5% with an inconclusive outcome.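 Rule for the calls: active = inhibition above a set limit at one or more doses, reproduced on every date tested; inconclusive = results disagree between test dates, or hit never tested in dose response; inactive = the rest.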 Not all results are given here. Results with a measured potency or affinity are listed apart.

Each compound was assayed against Virion infectivity factor (Human immunodeficiency virus type 1 group M subtype B (isolate BH10)) + Virion infectivity factor (Human immunodeficiency virus type 1 group M subtype B (isolate BRU/LAI)) + Virion infectivity factor (Human immunodeficiency virus type 1 group M subtype B (isolate PCV12)) + Virion infectivity factor (Human immunodeficiency virus type 1 group M subtype B (isolate HXB2)) + DNA dC->dU-editing enzyme APOBEC-3G (Homo sapiens) (UniProt P69720+P69721+P69722+P69723+Q9HC16) (assay: inhibitors of Vif binding to APOBEC3G peptide, primary screen, biochemical, TR-FRET, GST-Vif 1-94, biotin-A3G peptide, dose response retest (AID 1117319;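 note: Vif residues 1-94 fused to GST binding biotinylated APOBEC3G peptide 110-148; 0% = full assay without inhibitor and 100% = GST in place of GST-Vif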)). Conditions: hits give high values.

inhibition, inactive:
O=c1cc(NCCc2ccccc2)c2ccccc2o1 -9.21%
Cc1ccc(OCCNC(=O)CNC(=O)c2ccccc2Cl)cc1 -0.63%
Cc1cc(C)c(S(=O)(=O)N2CCCC(C(=O)NCCC3=CCCCC3)C2)c(C)c1 (stereo unspecified) 9.17%
O=C(N=C1SC2CS(=O)(=O)CC2N1Cc1ccccc1)C1CC1 (stereo unspecified) -2.49%
COc1ccc(CNc2nc(NCc3ccc(OC)c(OC)c3)n(C(=O)c3cccs3)n2)cc1OC 13.3%
COc1ccc(CN2CCNC(=O)C2CC(=O)N(Cc2nccn2C)C(C)C)c(OC)c1 (stereo unspecified) -0.6%
CC(C)N(Cc1nccn1C)C(=O)CC1C(=O)NCCN1Cc1ccc(F)c(F)c1 (stereo unspecified) -8.55%
Cc1ccc(SCCOCCN2CCc3ccccc3C2)cc1 -8.65%
C/C(Cl)=C/Cc1c(C)[nH]c2ccc(C)cc2c1=O -1.26%
COc1ccc(C(=O)N(C)C(C)c2nccs2)cc1OC1CCN(C(C)=O)CC1 (stereo unspecified) -6.6%
CC1(C)CC2(CC(c3ccccc3)c3ccc(O)cc3O2)NC(=S)N1 (stereo unspecified) 0.62%
CC1(C)CC2(CC(c3ccccc3F)c3cc(Cl)c(O)cc3O2)NC(=S)N1 (stereo unspecified) 0.09%
Cc1cc(C)c(C(=O)NC2CC(C)(C)Cc3c2cnn3-c2ccccc2)o1 (stereo unspecified) 1.78%
O=[N+]([O-])c1ccc(-c2ccc(/C=N/Nc3nc(N4CCCC4)nc(N4CCCC4)n3)o2)cc1 -1.43%
O=[N+]([O-])c1ccc(/C=N/Nc2nc(N3CCCCCC3)nc(N3CCCCCC3)n2)o1 10.1%
COC(=O)C1=C(CS(=O)(=O)c2ccc(Cl)cc2)NC(=O)NC1c1ccc(O)cc1 (stereo unspecified) 9.59%
CC(C)N(C(=O)CSc1nnc(-c2cc3ccccc3cc2O)n1Cc1ccco1)C(C)C 9.68%
CC(=O)c1cccc(NC(=O)c2ccoc2C)c1 7.62%
CC1(C)N=C(c2ccccc2)C(=O)N1 1.67%
CC(C)[C@H](NC(=O)c1ccco1)C(=O)OCC(=O)c1ccc2c(c1)NC(=O)CO2 30.8%
COc1cc(C(=O)NNC(=S)NC(=O)c2ccc(F)cc2)cc(OC)c1OC 13.5%
CCc1cc2c(=O)c(-c3nc4ccccc4n3C)c(C)oc2c(CN(CC)CC)c1O -0.78%
CCN(CC)CCn1c2ccccc2c2nc3ccccc3nc21 -1.16%
CC1=CN2C(=N)/C(=C/c3ccco3)C(=O)N=C2S1 14.9%
CC1=CN2C(=N)/C(=C/c3ccc(Sc4ccc(C)cc4)o3)C(=O)N=C2S1 -0.88%
O=C(Nc1cccc2c1[nH]c1ccccc12)C(F)(F)F -2.08%
COc1ccc2c([N+](=O)[O-])c(Cl)[nH]c2c1 21.2%
COc1cc2[nH]c3c(Cl)ncnc3c2cc1OC -0.29%
COc1ccc(C)cc1S(=O)(=O)NCC(c1ccco1)N1CCc2ccccc2C1 (stereo unspecified) -3.21%
COc1cccc(C2C(C#N)=C(N)OC3=C2C(=O)CCC3)c1OC(=O)c1ccco1 (stereo unspecified) 22.1%
N#CC1=C(N)OC2=C(C(=O)CC(c3ccco3)C2)C1c1ccc(OCc2c(F)cccc2Cl)cc1 (stereo unspecified) 13.6% and 14.7%
Cc1ccc(NC(=O)C(C)Sc2nc(-c3ccccc3)cc(=O)[nH]2)cc1 (stereo unspecified) -0.75%
O=C1C=C(c2ccccc2)C(c2ccccc2)C1 (stereo unspecified) 0.24%
Cc1onc(-c2ccccc2Cl)c1C(=O)N1CCCC1 -6.38%
COc1ccc(N2CCN(C(=O)c3ccc(C)cc3Cl)CC2)cc1 6.52%
O=C(COc1ccccc1)N1CCN(c2ccccc2)CC1 10.3%
COc1ccc(N2CCN(C(=O)COc3ccc4ccccc4c3)CC2)cc1 2.55%
COc1ccc(S(=O)(=O)N2CCN(C(=O)c3c(-c4ccccc4)noc3C)CC2)cc1 0.45%
COc1ccc(C(=O)N2CCN(c3cccc(Cl)c3)CC2)cc1 -2.36%
COc1ccc(N2CCN(C(=O)COC(=O)c3c(-c4ccccc4)noc3C)CC2)cc1 -5.58%
Cc1onc(-c2ccccc2Cl)c1C(=O)N1CCN(c2ccccc2)CC1 -3.16%
CCS(=O)(=O)N1CCC(C(=O)NC2CCCCCCC2)CC1 1.17%
Cc1cc(C(=O)N2CCN(S(=O)(=O)c3ccc(C)c(C)c3)CC2)no1 3.5%
COc1ccc(C)cc1NC(=O)c1cnc2scc(C)n2c1=O -5.79%
COc1ccc2cc(C3CC(c4cccs4)=NN3S(C)(=O)=O)c(Cl)nc2c1 (stereo unspecified) -0.38%
COc1ccc2[nH]c(C(=O)NCc3ccccc3)c(C)c2c1 1.63%
Cc1ccc(NS(=O)(=O)c2csc(C(N)=O)c2)cc1C -5.43%
CN(CC(=O)NCCc1ccc(S(N)(=O)=O)cc1)Cc1ccc(Cl)cc1Cl 4.74%
Cc1cc([N+](=O)[O-])nn1CC(=O)N1CCc2ccccc2C1 -2.29%
Cc1ccc(C)c(NC(=O)CN(C)C(=O)Cc2coc3cc(C)c(C)cc23)c1 0.3%
O=C(COC(=O)c1cnccn1)Nc1cc(S(=O)(=O)N2CCOCC2)ccc1Cl -11.1%
CN(C)c1ccc(-c2nc3ccccn3c2/N=C/c2ccc(Br)cc2)cc1 6.4%
c1ccc(Nc2c(-c3ccco3)nc3ccccn23)cc1 -2.7%
O=[N+]([O-])c1ccc(-c2ccc(C=Nc3cccc4ccccc34)o2)cc1 3.05%
Cc1ccc(Nc2c(-c3ccco3)nc3ccccn23)cc1 12%
Cc1cc([N+](=O)[O-])c(C)cc1-c1ccc(/C=N/n2cnnc2)o1 1.64%
O=[N+]([O-])c1ccc(-c2ccc(/C=N/c3c(-c4ccco4)nc4ccccn34)o2)cc1 7.55%
COc1cc(-c2nc3ccccn3c2/N=C/c2cc(OC)c(O)cc2Cl)ccc1O 22.2%
O=[N+]([O-])c1cc(-c2ccc(/C=N/n3cnnc3)o2)ccc1Cl 6.34%
COc1cc2[nH]c(=S)n(Cc3cccs3)c(=O)c2cc1OC -5.73%
Cc1cc(C)cc(OCC(=O)NN2C(=O)c3ccccc3C2=O)c1 2.37%
Cc1ccc(N(CC(=O)NC(C)(C)C)C(=O)CS(=O)CC(=O)Nc2ccc(F)cc2)cc1 (stereo unspecified) 10.4%
CCN(CC(=O)Nc1ccc(OC)cc1)C(=O)c1ccc2c(c1)NC(=O)C(C)S2 (stereo unspecified) 6.39%
COc1cccc(C(=O)N2CCN(C(=O)c3cccc4ccccc34)CC2)c1OC 1.56%
CSC1=N/C(=C\c2ccccc2)C(=O)N1C 4.78%
O=C(CN1C(=O)S/C(=C/c2ccccn2)C1=O)N1CCOCC1 2.37%
CCCCCn1c(=NC(=O)c2ccco2)c(C(=O)OCC)cc2c(=O)n3ccccc3nc21 4.41% and -0.06%
COc1cc(-c2nnc(NC(=O)CCS(=O)(=O)c3ccccc3)o2)cc(OC)c1OC 2.37%
O=C(O)Cn1cc(/C=C2/NC(=O)N(c3ccc(Cl)cc3)C2=O)c2ccccc21 -2.83%
Cc1cc(/C=C2\SC(=S)N(Cc3ccco3)C2=O)c(C)n1-c1ccccc1 3.57%
Cc1cc(/C=C2/C(=O)NN(c3ccccc3)C2=O)c(C)n1-c1ccc(O)cc1 -5.99%
O=C(O)Cn1cc(/C=C2\SC(=O)N(c3ccccc3)C2=O)c2ccccc21 -7.51%
CC1(C)CC(=O)C2=C(C1)N(Cc1ccco1)C(=O)NC2(C(F)(F)F)C(F)(F)F -1.11%
O=C1c2cccnc2C(=O)N1Cc1ccco1 7.44%
O=C1CNC(=S)N1Cc1ccc(F)cc1 5.9%
Cn1cccc1/C=C1\SC(=S)N(NC(=O)c2ccc(F)cc2)C1=O 14.3%
CNC(=O)C[C@H]1C(=O)N(C2CCCCC2)C[C@@H]1C 8.77%
COCCn1c(C)cc(/C=C(\C#N)C(=O)OCC(=O)N(C)c2c(N)n(Cc3ccccc3)c(=O)[nH]c2=O)c1C 10.7%
N#Cc1c(F)cccc1NCc1cccs1 -3.38%
Cc1nc(C)c(C(=O)C2=C(O)C(=O)N(CCCn3ccnc3)C2c2ccc(Cl)cc2)s1 (stereo unspecified) 0.13%
COc1ccc(-c2cc(C(=O)N3CCC3)c3ccccc3n2)cc1OC -14.9%
Cc1ccc(C(=O)O)c(C(=O)Nc2nc3ccccc3s2)c1 -4.97%
O=C(/C=C/c1cccs1)Nc1ccc(N2CCOCC2)c(S(=O)(=O)Nc2ccccc2Cl)c1 -5.05%
O=C1N/C(=C/c2cccn2-c2ccc(F)cc2)C(=O)N1Cc1ccccc1 6.05%
CC1=CC2=NC(=O)/C(=C\c3cccn3CCOc3cccc(C)c3)C(=N)N2O1 -1.97%
COc1cccc(OCCn2cccc2/C=C2/C(=N)N3OC(C)=CC3=NC2=O)c1 1.07%
Cc1ccc(/C=C2/NC(=O)N(Cc3ccccc3)C2=O)s1 3.49%
O=Cc1cccn1-c1ccc2ccccc2c1 -0.71%
O=C1Nc2ccccc2/C1=C\c1cccn1-c1ccc(OC(F)(F)F)cc1 5.25%
Cn1cccc1/C=C1\SC(=Nc2ccccc2)NC1=O -5.03%
Cn1c(=O)n(C)c2cc(/C=C3/NC(=O)N(Cc4ccccc4)C3=O)ccc21 -1.59%
